Compound activity as filed in PubChem.
Shown are actives, neighbours in structure and some others; about 3.7% of the full set was active somewhere.
Nrf2 ARE act: Nrf2 pathway activation | actives 0.31% (n = 410,000) | AREc32 ARE-luciferase reporter (MCF7-derived line), luminescence, 24 h | AID 624171 | Potency, µM (series often up to 46.1 µM), inactives show at the top dose activation, actives largely listed as activators; also: % of control where 0% means no effect; nearly all actives have a fitted effect of over 65% in size
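Luciferase luminescence (Steady-Glo, 30 min at room temperature) served as the read-out of ARE activation in AREc32 cells treated with compounds for 24 hr at 37 deg C.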
ELG1 repair inh: blocks ELG1-dependent DNA repair in HEK293T cells | Potency, µM (doses to about 46.1 µM), for inactives: top-dose activity change, negative = inhibition, usual class: inhibitors | HEK293T ELG1-luciferase reporter, luminescence, 16 h; DNA damage induced by 5-fluorouridine | actives 2.3% (n = 330,000) | AID 504467; also: % is scaled to controls: 0 for no effect and ±100 for the full control effect; nearly all actives have a fitted effect of over 55% in size
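Overnight (16 hr) co-exposure of 2,000 cells/well to 5-fluorouridine and compound at 37 °C preceded detection. Luciferase was quantified via ONE-Glo luminescence; loss of signal denotes inhibition.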
A549 viability: A549 cytotoxicity, counter-screen for Nrf2 inhibitors. A549 ARE-Fluc cells, CellTiter-Fluor viability, 18-24 h. Potency, µM (top dose mostly 46 µM), without a hit: top-dose activity change, negative = cytotoxicity, most hits filed as inhibitors. actives 0.16% (n = 390,000); also: % is scaled to controls: 0 for no effect and ±100 for the full control effect
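A549 ARE-Fluc cells in 5% FBS OPTI-MEM, 5000 cells/well, rested 2 h then exposed to compounds in concentration-response for 18-24 h at 37 °C. Viability by CellTiter-Fluor fluorescence (Ex 405/Em 525) after 30 min; luciferase luminescence (BugLite, 15 min, RT) read afterwards.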
Nrf2 inh: blocks Nrf2 signaling. Potency, µM (highest dose often 46 µM), for inactives: at the highest dose activity change, negative = inhibition, usual class: inhibitors. AID 504444. A549 ARE-Fluc reporter, luciferase luminescence, 18-24 h. actives 2.1% (n = 360,000); also: % is scaled to controls: 0 for no effect and ±100 for the full control effect; nearly all actives have a fitted effect of over 60% in size
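Concentration-response testing used A549 ARE_Fluc cells at 5000 cells/well. Following an 18-24 h compound incubation, viability was read by fluorescence (Ex 405/Em 525) and luciferase output by luminescence.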
The depositor's hits bear a star; ? = inconclusive; . = no result shown. Calls follow the shape of the dose curve; as a rule, active = well fitted curve in the direction sought with a large enough effect; inconclusive = small, poorly fitted or top-dose-only effect, or another doubt; inactive = no such curve, though single readings can be large; an effect the other way counts as inactive or inconclusive. Potency is read from the fitted curve at half-maximal effect.

SMILES	Nrf2 ARE act	ELG1 repair inh	A549 viability	Nrf2 inh
CCN(c1ccccc1)C(CNS(=O)(=O)c1ccccc1)c1ccccc1 (configuration not stated)	0%	.	-24%	23µM*
COc1ccc(S(=O)(=O)c2cc3cc(OC)ccc3oc2=O)cc1	12%	.	-5%	9%
COc1ccc(-c2nc(-c3ccc4c(c3)OCO4)[nH]c2-c2ccc(OC)cc2)cc1	1%	18µM*	?	26µM*
CCCC(=O)Nc1ccc2nn(-c3ccc(OC)cc3)nc2c1	3%	?	-10%	?
O=C(NCC1CCCO1)C1CC(=O)N(c2ccc(Cl)cc2)C1 (configuration not stated)	3%	5%	-12%	-11%
COc1ccc(NS(=O)(=O)c2ccc3c(c2)[C@H]2C=CC[C@H]2[C@@H](c2ccc(C(=O)O)cc2)N3)cc1	0%	?	-14%	0%
COc1ccc(NC(=O)Cn2nnc(-c3ccccc3NS(=O)(=O)c3ccccc3)n2)cc1	0%	-6%	-13%	21µM*
O=C(COc1cc(F)ccc1[N+](=O)[O-])Nc1ccc2c(c1)OCO2	6%	?	6%	-15%
CCCN(C(=O)c1ccc(N(C)S(=O)(=O)c2ccc(C)cc2)cc1)C1CCS(=O)(=O)C1 (configuration not stated)	0%	3%	6%	1%
O=S(=O)(c1ccccc1)N1CCN(c2cc(-c3ccccc3)nc3ncnn23)CC1	0%	?	-3%	.
Cc1ccc(NC(=O)CSCC(=O)OC(C)C(=O)Nc2ccccc2C)cc1 (configuration not stated)	0%	5%	-8%	21%
CCOC(=O)c1ccc(NC(=O)COc2ccc(CNCCO)cc2OCC)cc1	1%	-3%	-1%	10%
Cn1c(C(=O)N2CCN(c3ncccn3)CC2)cc2c(=O)n(C)c3ccccc3c21	1%	9.2µM*	-1%	-3%
CC(C)c1ccc(NC(=O)CSc2n[nH]c(=O)n2Cc2ccco2)cc1	5%	?	-4%	10µM*
CC(=O)c1ccc(-c2cc([C@H]3[C@H]4C=CC[C@@H](C)[C@@H]4C(=O)N3Cc3ccccc3)ccc2F)cc1	3%	-15%	-13%	21µM*
CCCC(CCC)C(=O)Nc1cc(-c2cn3cccnc3n2)ccc1OC	1%	.	7%	.
CCCOC(=O)c1c(NC(=O)c2nc3ncccn3n2)sc(C(=O)OCC)c1C	0%	.	-1%	11%
COc1ccccc1Nc1cc2ccccc2c(=O)[nH]1	.	.	?	99%
CCCNC(=O)c1c(N)n(-c2cc(OC)cc(OC)c2)c2nc3ccccc3nc12	10%	18µM*	-7%	?
CN(C)c1cc(-c2ccc(Cl)cc2Cl)oc(=O)c1Cl	3%	?	0%	20%
O=C(NC(=S)N(CCCCO)C1CCCCC1)c1sc2ccccc2c1Cl	19%	-2%	?	12µM*
CNC(=S)N(CCc1c(C)[nH]c2ccc(C)cc12)Cc1cc(OC)c(OC)c(OC)c1	0%	?	?	23µM*
COc1cc(CCN2C(=O)c3cccc4cccc(c34)C2=O)c(S(=O)(=O)NCCO)cc1OC	5%	4.6µM*	11%	-2%
CCCCC(=O)Nc1c2c(nn1-c1ccc(C)cc1)CS(=O)(=O)C2	0%	-1%	0%	-4%
CC(=O)Oc1cccc(/C=C2\Sc3ccccc3C2=O)c1	14µM*	0%	1%	15%
SMILES	Nrf2 ARE act	ELG1 repair inh	A549 viability	Nrf2 inh
CCc1ccc(N2CC(C(=O)OCC(=O)c3c(N)n(CC(C)C)c(=O)n(C)c3=O)CC2=O)cc1 (configuration not stated)	0%	-12%	3%	?
CS(=O)(=O)Nc1ccc(C2=NN(C(=O)c3cccc(F)c3)C(c3cccs3)C2)cc1 (configuration not stated)	3%	16µM*	?	18µM*
CC(C)C(=O)Nc1c2c(nn1-c1ccc(F)cc1)CS(=O)(=O)C2	-1%	-1%	6%	12%
Nc1ncnc2oc(-c3ccco3)c(-c3ccco3)c12	17%	?	-20%	15µM*
CC(C)Cn1c(N)c(C(=O)COC(=O)c2ccc3c(c2)OCCO3)c(=O)n(C)c1=O	0%	7.1µM*	-15%	10µM*
CC1CN(C(=O)COC(=O)c2cccc(S(=O)(=O)N3CCc4ccccc43)c2)CC(C)O1 (configuration not stated)	0%	-20%	2%	-5%
CCOc1ccc(-n2cc(-c3ccccc3)c3c(N4CCOCC4)ncnc32)cc1	0%	9.2µM*	7%	?
COc1ccc(-c2nn(-c3ccccc3)cc2C(=O)Nc2nccs2)cc1	1%	6.5µM*	-10%	?
COc1ccc(CNC(=O)c2ccc3ccccc3n2)cc1OC	3%	16µM*	-16%	13µM*
COC(=O)C1=C(C)NC(=O)CC1c1cc2c(cc1Br)OCO2 (configuration not stated)	2%	?	1%	-1%
Cn1nc(C(F)(F)F)c(C(=O)Nc2ccc(F)cc2F)c1Sc1cccc(C(F)(F)F)c1	0%	-13%	15%	-12%
Cc1cccc(NC(=O)c2cc(-c3ccc4c(c3)OCCO4)on2)c1	-1%	.	2%	?
COc1ccc(CN(C)C(C)C(=O)Nc2ccc([N+](=O)[O-])cc2Cl)cc1OC (configuration not stated)	0%	9.2µM*	6%	?
O=S(Cc1ccc(Br)cc1)Cc1nnc(SCc2ccc(Cl)cc2)n1-c1ccccc1 (configuration not stated)	3%	?	?	16µM*
CCOc1ccc(S(=O)(=O)N2CCN(C(=O)COc3ccc(Br)cc3)CC2)cc1	4%	?	?	16µM*
COc1ccc(CNCC(O)COc2cccc3c2OC(C)(C)C3)cc1 (configuration not stated)	4%	9.2µM*	-9%	?
CC(C)(C)OC(=O)NCCCCCNC(=O)c1nc[nH]c1C(=O)N1CCN(C(=O)OC(C)(C)C)CC1	-1%	?	-8%	-17%
COc1ccc2c(c1)CCc1c(C(=O)Nc3cc(C)n(Cc4ccc(Cl)cc4)n3)noc1-2	-1%	-1%	11%	-6%
S=C(NCc1ccccc1)NC1CCSc2ccccc21 (configuration not stated)	0%	19%	?	?
CC1CCCC(NC(=O)NC(=O)CCl)C1C (configuration not stated)	?	21µM*	1%	-2%
Cc1ccc(S(=O)(=O)N(C)c2ccc(C(=O)Nc3ccc(C)cn3)cc2)cc1	2%	?	-23%	12µM*
CCCCNC(=O)CC1N=C2c3ccccc3N=C(SCC(=O)Nc3ccccc3OC)N2C1=O (configuration not stated)	0%	-5%	-23%	18µM*
